What follows are compounds tested against Focal adhesion kinase 1 (Homo sapiens) (UniProt Q05397) (assay: small-molecule microarray binders of FAK, primary screen, biochemical, 635/667 nm fluorescence, BSA, DTT (AID 1130;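 further: composite of spot emission at 667 nm and signal to noise over triplicate slides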)). Settings: PTK2 binding, 635 nm fluorescence, higher = more signal.
Sequence of Focal adhesion kinase 1 (Homo sapiens) (Q05397 whole entry, looked up): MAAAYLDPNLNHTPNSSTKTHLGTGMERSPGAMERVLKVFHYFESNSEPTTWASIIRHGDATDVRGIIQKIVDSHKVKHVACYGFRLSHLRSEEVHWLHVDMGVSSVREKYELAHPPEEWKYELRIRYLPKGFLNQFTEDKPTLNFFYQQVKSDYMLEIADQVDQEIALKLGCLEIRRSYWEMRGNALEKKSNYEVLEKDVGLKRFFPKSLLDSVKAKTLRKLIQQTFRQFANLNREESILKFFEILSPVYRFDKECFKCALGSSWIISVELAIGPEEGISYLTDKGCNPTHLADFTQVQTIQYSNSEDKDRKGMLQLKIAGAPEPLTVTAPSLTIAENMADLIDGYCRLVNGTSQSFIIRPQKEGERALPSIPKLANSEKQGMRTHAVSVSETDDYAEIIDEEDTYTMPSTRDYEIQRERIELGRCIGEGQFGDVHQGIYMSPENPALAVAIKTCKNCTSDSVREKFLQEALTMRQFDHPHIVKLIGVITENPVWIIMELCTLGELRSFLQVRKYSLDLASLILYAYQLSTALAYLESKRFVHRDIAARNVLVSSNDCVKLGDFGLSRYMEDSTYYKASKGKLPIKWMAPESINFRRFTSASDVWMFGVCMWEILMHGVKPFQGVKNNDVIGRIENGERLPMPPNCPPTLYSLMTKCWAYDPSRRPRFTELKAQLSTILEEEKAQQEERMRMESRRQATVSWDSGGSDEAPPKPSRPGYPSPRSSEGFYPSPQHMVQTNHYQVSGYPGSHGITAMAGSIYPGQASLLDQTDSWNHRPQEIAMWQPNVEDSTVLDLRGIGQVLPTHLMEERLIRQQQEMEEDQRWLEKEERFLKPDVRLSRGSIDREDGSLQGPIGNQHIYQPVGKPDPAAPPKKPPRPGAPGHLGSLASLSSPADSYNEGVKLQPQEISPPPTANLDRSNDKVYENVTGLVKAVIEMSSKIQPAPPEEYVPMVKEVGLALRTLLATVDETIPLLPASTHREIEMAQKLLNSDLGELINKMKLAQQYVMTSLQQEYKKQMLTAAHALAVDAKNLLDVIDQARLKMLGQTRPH

In order of falling composite z-score:
1. COc1ccc([Si](C)(C)[C@@H]2[C@@H](CCO)O[C@]3(C(=O)N(Cc4ccccc4)c4ccc(N5CCCCC5=O)cc43)[C@H]2C)cc1  1.61
2. COC(=O)[C@H]1N=C(c2ccc(OCCCO)cc2)O[C@H]1c1ccccc1CN=[N+]=[N-]  0.605
3. CCCC=C(CCC)[C@@H](NC(=O)Cc1ccccc1)c1ccc(C(=O)OC)cc1  0.563
4. [N-]=[N+]=NCc1ccccc1C[C@]1(C(=O)NCCN2CCOCC2)N=C(c2ccc(OCCCO)cc2)O[C@H]1c1ccccc1  0.378
5. COc1ccc([Si](C)(C)[C@@H]2[C@@H](CC(=O)N(CCO)Cc3ccccc3)O[C@]3(C(=O)N(Cc4ccc(N5CCOC5=O)cc4)c4ccccc43)[C@H]2C)cc1  0.294
6. O=C(CS)NCCCCCNC(=O)[C@@H]1C[C@@H]2C(=O)N3CCC[C@H]3C(=O)N2[C@@H]1c1ccc(O)cc1  0.0999
7. COCCCNC(=O)[C@]1(Cc2ccccc2)N=C(c2ccc(OCCCO)cc2)O[C@@H]1c1ccccc1N=[N+]=[N-]  -0.0142
8. COc1ccc(CCNC(=O)[C@@H]2c3ccccc3C(=O)N(Cc3ccccc3)[C@H]2c2ccc(CO)cc2)cc1  -0.0502
9. COCCCNC(=O)[C@@]1(C)c2ccccc2C(=O)N(c2ccc(C)cn2)[C@H]1c1ccc(CO)cc1  -0.193
10. COC(=O)[C@]1(Cc2ccccc2CN=[N+]=[N-])N=C(c2ccc(OCCCO)cc2)O[C@@H]1c1ccccc1  -0.435

These compounds were tested on Fibrinogen (Alexa647-labelled) (assay: fibrinogen binders on compound microarrays, profiling panel, artefact control for SMM control-protein annotation, biochemical, small-molecule microarray, 635/667 nm fluorescence (AID 1131;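 further: z-score merges 667 nm fluorescence with per-spot signal-to-noise over triplicate slides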)). Settings: fibrinogen-A647 binding fluorescence, higher = more signal.

In order of rising composite z-score:
1. CN(C)CCCC[C@@H]1NC(=O)[C@H]2C[C@@H](C(=O)NCCCCCCNC(=O)CS)[C@@H](c3ccc(O)cc3)N2C1=O  -0.934
2. COc1ccc(C(=O)Nc2ccc(CN3C(=O)[C@]4(O[C@H](CCn5cc([C@H](O)c6ccccc6)nn5)[C@@H]([Si](C)(C)c5ccc(OC)cc5)[C@@H]4C)c4ccccc43)cc2)cc1  0.107
3. C=CCC(OC(C)=O)[C@@H]1[C@@H](N(Cc2cccc3ccccc23)C(=O)c2ccc(C)cc2)c2cc(OCCCO)ccc2N1C(=O)c1ccc2ccccc2c1 (stereo not given in full)  0.189
4. CCOC(=O)C[C@H]1[C@H](OC(=O)Cc2ccc3c(c2)OCO3)[C@@H](NC(=O)c2ccccc2)c2cc(OCCCO)ccc2N1C(=O)c1ccc2ccccc2n1  0.204
5. C=CCOC(=O)[C@@H]1[C@H]2C(=O)O[C@H](c3ccccc3)[C@H](c3ccccc3)N2[C@H](c2ccc(OCCOC(=O)[C@@H]3C[C@@H]4C(=O)N5CCC[C@H]5C(=O)N4[C@@H]3c3cccc(OCCO)c3)cc2)[C@@]12C(=O)Nc1ccc(I)cc12  0.4
6. CC(C)CCC[C@@H](C)[C@H]1CC[C@@]2(C)C3=C(CC[C@]12C)[C@@]1(C)CC[C@H](OC(=O)c2ccc(N)cc2)C(C)(C)C1CC3 (stereo not given in full)  0.483
7. COCCOC(=O)N1C(=O)[C@@]2(c3cc(C#CCCO)ccc31)[C@H](C(=O)NC[C@H](O)c1ccccc1)[C@H]1C(=O)O[C@H](c3ccccc3)[C@H](c3ccccc3)N1[C@@H]2c1ccccc1OCCO  0.59
8. COCCOC(=O)N1C(=O)[C@@]2(c3cc(C#CCC(C(=O)OC)C(=O)OC)ccc31)[C@H](C(=O)N1CCCCCCC1)[C@H]1C(=O)O[C@H](c3ccccc3)[C@H](c3ccccc3)N1[C@@H]2c1ccc(O)cc1  0.59
9. COc1ccc([Si](C)(C)[C@H]2[C@H](CCO)O[C@@]3(C(=O)N(Cc4cccc(N5CCOC5=O)c4)c4ccccc43)[C@@H]2C)cc1  0.708
10. CC(C)[Si](C#C[Si](C(C)C)(C(C)C)C(C)C)(O[C@H](C)c1cn(Cc2cccc(Cl)c2)nn1)C(C)C  0.715
11. COC(=O)C(CC#Cc1ccc2c(c1)[C@]1(C(=O)N2)[C@H](c2ccccc2OCCO)N2[C@H](c3ccccc3)[C@H](c3ccccc3)OC(=O)[C@H]2[C@@H]1C(=O)Nc1nc2ccccc2s1)C(=O)OC  0.97
12. CC(C)(C)OC(=O)CC[C@]1(C(=O)N2CCCCC2)N=C(c2ccc(OCCCO)cc2)O[C@H]1c1ccccc1CN=[N+]=[N-]  0.978
13. COC(=O)[C@@]1(Cc2ccc(OC)cc2)[C@H]2c3cc(C(=O)N(C)C)n(Cc4cc(F)c(F)c(F)c4)c3C[C@H]2CN1C(=O)c1ccccc1  1.01
14. CC(C)=CCCC(C)=CC(O)C1C=CC2C(=O)N(c3ccccc3)C(=O)C2N1Nc1ccc([N+](=O)[O-])cc1 (stereo not given)  1.02
15. CN(C)C(=O)[C@@]1(CCC(=O)OC(C)(C)C)N=C(c2ccc(OCCCO)cc2)O[C@H]1c1ccccc1N=[N+]=[N-]  1.04

— PubChem BioAssay
